Compound activity: PubChem, Broad Institute
Only a sample is shown.
aSyn 5UTR act: Activators working through SNCA 5'UTR binding (MLPCN); AID 1814; alpha-synuclein 5'UTR reporter, activators screen; activity score, % (tested at 7.5 µM), hits read low; actives 7.1% (n = 300,000); in the data active means activity score below about -60%
Large screens that a line does not name were inactive.

COc1cccc(NC(=O)c2ccc(NC(=O)C(C)(C)C)cc2)c1	aSyn 5UTR act -189
Brc1ccc(-c2nnc(-c3ccco3)o2)cc1	aSyn 5UTR act -146
CCN1/C(=C/c2ccc3cc(C)ccc3[n+]2CC)Sc2ccc3sccc3c21	none
C=CCNc1nc(N)c([N+](=O)[O-])c(Nc2ccccc2OC)n1	none
C=C1CCC2[C@](C)(CO)[C@H](O)CC[C@@]2(C)[C@@H]1C/C=C1\C(=O)OC[C@H]1O (stereo partly specified)	aSyn 5UTR act -151
Oc1ccc(Br)cc1C=Nc1cccn2cc(-c3ccccc3)nc12	aSyn 5UTR act -80
O=C(NC1=NCCS1)c1ccc(-c2ccc(Cl)cc2)o1	aSyn 5UTR act -191
CN(C(=O)c1cc2c(=O)n3ccccc3nc2n1C)C1CCCCC1	aSyn 5UTR act -90
Cc1c(/C=N\NC(=O)C2COc3ccccc3O2)c2ccccc2n1C (stereo unspecified)	none
CCCCOC(=O)Nc1ccc(C(N)=O)cc1	aSyn 5UTR act -94
CCOc1ccc(-c2nc(C#N)c(NC3CC3)o2)cc1	aSyn 5UTR act -95.2
N=c1ccn(CC(=O)c2ccc(-c3ccccc3)cc2)cc1	none
CS(=O)(=O)N1CCc2cc(C(=O)Nc3ccc(Br)cc3)ccc21	aSyn 5UTR act -76.6
N=c1oc2ccccc2cc1C(=O)Nc1ccc(F)cc1	aSyn 5UTR act -154
O=C(c1ccc(OC(F)(F)F)cc1)c1ncc[nH]1	aSyn 5UTR act -83.3
O=S(=O)(Nc1cccc(-c2ccc(N3CCCCCC3)nn2)c1)c1ccccc1F	aSyn 5UTR act -127.7
COc1ccc2c(c1)Cc1sc(NC(=O)c3cccs3)nc1-2	aSyn 5UTR act -242
Cc1nnsc1S(=O)(=O)Cc1ccccc1C(F)(F)F	aSyn 5UTR act -76
c1ccc(SCc2nc(-c3ccncc3)no2)cc1	aSyn 5UTR act -206
COc1ccc(-c2csc(/C(C#N)=C/Nc3cc4oc5ccccc5c4cc3OC)n2)cc1	none
O=C(N/N=C/c1cccnc1)c1ccc(NC(=O)C(c2ccccc2)c2ccccc2)cc1	none
CCN(CC)c1ccc(C=Nc2ccc(N(C)C)cc2)c(O)c1	aSyn 5UTR act -83.3
CCOC(=O)CN1C(=O)S/C(=C/c2cc(C)n(C)c2C)C1=O	aSyn 5UTR act -177.4
CC(=O)c1cnc2cc(-c3cccc(Br)c3)nn2c1C	aSyn 5UTR act -213
COC(=O)c1ccc(-c2ccc(/C=N/NC(=O)CC3(C)OCCCO3)o2)cc1	aSyn 5UTR act -67
O=C(Nc1ccc(F)cc1)c1ccc2nsnc2c1	aSyn 5UTR act -175
C/C(=N\NC(=O)c1ccccc1C)c1ccc(NC(=O)c2cccs2)cc1	aSyn 5UTR act -148
Cc1nn2c(N)c(-c3ccccc3)cnc2c1-c1ccc(Cl)cc1	aSyn 5UTR act -193
Cc1ccc2sc(-c3ccc(NC(=O)c4cc(-n5cnnc5)ccc4Cl)cc3)nc2c1	aSyn 5UTR act -153
CCOC(=O)c1ccccc1NC(=O)CSc1nc2ccccc2o1	aSyn 5UTR act -88
O=c1c2[nH]c3ccccc3c2ncn1C1CCCCC1	aSyn 5UTR act -91
O=C1C2C(C(=O)N1/N=C/c1cccc([N+](=O)[O-])c1)C1C=CC2C12CC2 (stereo unspecified)	aSyn 5UTR act -153.0
CC(C)(C)c1ccc(-c2nnc(NC(=O)c3ccccc3)s2)cc1	aSyn 5UTR act -163
c1ccn2cc(CSC3=NCCS3)nc2c1	aSyn 5UTR act -118
O=C(Nc1nccs1)c1ccc(-c2ccc(Cl)cc2Cl)o1	aSyn 5UTR act -149
CC(=O)Nc1ccc(NC(=O)CSc2ccc(-c3ccc4c(c3)OCO4)nn2)cc1	aSyn 5UTR act -65.7
O=C(N/N=C/c1c[nH]c2ccccc12)c1cccs1	aSyn 5UTR act -127
O=c1cc(-c2cccc(Cl)c2)oc2cccc(O)c12	aSyn 5UTR act -123.6
O=C(Nc1cccnc1)c1noc2c1CCCC2	aSyn 5UTR act -115
O=C(/C=C/c1ccccc1)NCCC1=CCCCC1	aSyn 5UTR act -193.8
Cc1ccc(Cl)c2sc(NC(=O)C3=COCCO3)nc12	aSyn 5UTR act -79
COc1ccc(Nc2oc(-c3ccccc3)nc2C#N)cc1	aSyn 5UTR act -112.3
CC(=O)c1ccc(N2Cc3ccccc3/C2=N\C(=O)Nc2ccccc2)cc1	aSyn 5UTR act -98
CCCc1cc(C(=O)Nc2cc(Br)ccc2O)no1	aSyn 5UTR act -145
Cc1csc(NC(=O)CSc2nnnn2C)n1	aSyn 5UTR act -68
O=C(c1ccccc1)N1CCN2C(=O)c3ccccc3C12c1ccc(Cl)cc1 (stereo unspecified)	aSyn 5UTR act -72
CC(=O)Nc1cc(-c2ccc(F)cc2)[nH]n1	aSyn 5UTR act -76.9
CCC(C)c1ccc(NC(=O)c2cccnc2)cc1 (stereo unspecified)	aSyn 5UTR act -269
Cc1ccc(-n2c(C)c(C)c3c(NCCCO)ncnc32)cc1	aSyn 5UTR act -164.9
CCN(CC)c1ccc(/C=N/n2c(-c3ccccc3Br)n[nH]c2=S)cc1	none
C/C(=N\Nc1cccc(Cl)c1)c1ccncc1	aSyn 5UTR act -117
COc1ccc(-c2cc(-c3ccccc3)n[nH]2)c(O)c1	aSyn 5UTR act -216.8
Cc1ccc(-c2nnc(N(C)C(=O)c3ccncc3)s2)cn1	aSyn 5UTR act -77
CN(C)/C=N/c1sc2c(c1C#N)CCCC2	aSyn 5UTR act -80
O=C(NC(=S)Nc1cc(Cl)ccc1O)c1cccc(Br)c1	aSyn 5UTR act -81
Nc1ccc(SCc2nc3cccc4c3n2CCC4)cc1	aSyn 5UTR act -99
Cc1nn(C)c(Sc2ccccc2N)c1[N+](=O)[O-]	aSyn 5UTR act -68.8
Brc1ccc(/C=N/Nc2nc3ccccc3o2)cc1	aSyn 5UTR act -191
CCOc1ccc(N/C(C)=C\C(=O)c2ccc3c(c2)OCCO3)cc1	aSyn 5UTR act -133
Cc1ccccc1Nc1nc(N)nc(COC(=O)c2ccccc2)n1	aSyn 5UTR act -198
CCN(CC)CCCNc1nc2ccccc2c2nc(-c3ccncc3)nn12	aSyn 5UTR act -280.7
CC1(C)COCN1S(=O)(=O)c1ccc(C(=O)Nc2nnc(-c3ccc(Cl)s3)o2)cc1	none
COC(=O)c1ccc(COc2ccccc2/C=C(\C#N)C(=O)Nc2c(C)cccc2C)cc1	aSyn 5UTR act -82
C=CCn1c(SCc2ccc(OC)cc2)nnc1-c1cccnc1	aSyn 5UTR act -117.4
Cc1csc(NC(=O)CSc2nnc(-c3ccncc3)o2)n1	aSyn 5UTR act -99
O=C(O)c1ccc(N/N=C/c2ccc(-c3ccc(Cl)cc3Cl)o2)cc1	aSyn 5UTR act -62
CC(=O)Nc1ccc(SCc2ncc(-c3ccccc3)o2)cc1	aSyn 5UTR act -130
Nc1ccccc1SCc1csc(-c2ccc(Cl)cc2)n1	aSyn 5UTR act -72
COc1ccccc1Cn1c(/C=C/c2ccccc2)nc2ccccc21	aSyn 5UTR act -111
CN1CCN(c2ccc(NC(=O)COc3ccccc3)cc2Cl)CC1	aSyn 5UTR act -192
COCCCNC(=S)NC(=O)c1ccc(C)cc1	aSyn 5UTR act -125
CCOc1ccc(S(=O)(=O)N2c3ccccc3CC2C)cc1 (stereo unspecified)	none
CCOc1ccc(N2C(=O)C(Cl)=C(Nc3ccccc3O)C2=O)cc1	aSyn 5UTR act -184
O=C(Nc1ccc(N2CCOCC2)c(Cl)c1)c1ccc2c(c1)OCCO2	aSyn 5UTR act -92.8
COc1ccc(OC)c(/C=C/C(=O)c2ccc3c(c2)OCCO3)c1	aSyn 5UTR act -156
Cc1ccc(N/N=C/c2ccncc2)cc1	aSyn 5UTR act -120
Brc1ccc(-c2csc(-c3c[nH]c4ccccc34)n2)cc1	aSyn 5UTR act -183.0
CC(C)=CC(=O)NCCc1ccccc1	aSyn 5UTR act -64
O=C(NNC1=Nc2ccccc2SC1)c1ccc(Cl)cc1	none
